Data published in PubChem BioAssay (NCI).
About 83,000 compounds went through this panel and 20% of them were active in at least one assay; those are over-represented in the sample as a whole.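 Cell lines were cultured in 96-well plates, exposed to a single compound concentration, and assessed for percent growth 48 hours later.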 Calls of active or inactive are those of the source. The calls were made as follows: active = growth percent below 10; inactive = the rest.

What follows are compounds tested on SR leukemia (assay: NCI-60 one-dose screen, 48 h (100 = growth as untreated, 0 = no growth, -100 = all killed)). Conditions: 10 µM unless noted.
With `COc1ccc(O)c(-c2cc(-c3ccccc3)c(C#N)c(=O)[nH]2)c1` the growth was 89% (inactive).
For `CN(C)c1ccc(/C=C2\C=C(c3ccccc3)N(CCc3ccccc3)C2=O)cc1`, the growth was 23.5% (inactive).
`O=c1oc2ccc(Cl)cc2cc1-c1cs/c(=N/N=C\c2ccc(Cl)cc2)n1/N=C/c1ccc(Cl)cc1` was tested, and the growth was 83.4% (inactive).
In the case of `O=C1c2ccccc2C2(c3ccc(O)cc3)c3ccccc3Oc3cccc1c32` (stereo not drawn), the growth is reported as 9.2% (active).
With `c1ccc([P+](CCCc2n(Cc3ccc4ccccc4c3)c3ccccc3[n+]2Cc2ccc3ccccc3c2)(c2ccccc2)c2ccccc2)cc1` the growth was 30.8% (inactive).
In the case of `C/C(Cc1ccc(Cl)cc1)=C(/c1ccc(Cl)cc1)c1ccc(OCCN(C)C)cc1`, the growth is reported as -41.1% (active).
`COc1cc2c(cc1OC)-c1ccc3cc4c(cc3c1N(CCCN1CCCCC1)C2)OCO4` was tested, and the growth was -7.48% (active).
For `COc1ccc(C(=O)/C=C/c2cc3c(c(OC)c2)OCC(=O)N3)cc1`, the growth was 20.4% (inactive).
With `Cn1nnnc1-c1ccc(N)cc1` the growth was 87.6% (inactive).
With `CCCCNCC(=O)Nc1ccc(C(=O)OCC)cc1` the growth was 87% (inactive).
For `CCCCCOC(=O)c1ccc(NC(=O)CNCC(C)C)cc1`, the growth was 82.2% (inactive).
With `Cc1nc(Nc2cccc(NC(=O)Nc3ccc(Cl)cc3)c2)c2ccccc2n1` the growth was 22.1% (inactive).
For `C=C(Cl)COC(=O)C(C)(C)O`, the growth was 91.2% (inactive).
In the case of `CCNCCNc1cc(-c2ccc(Cl)cc2)c(C#N)c2nc3ccccc3n12`, the growth is reported as -35.6% (active).
For `O=C1NCC(=O)N(Cc2ccco2)[C@H]1Cc1ccccc1`, the growth was 92.6% (inactive).
For `Cc1ccc(NC(=O)C(Cl)Cl)cc1`, the growth was 97.2% (inactive).
For `CCOc1cccnc1/C=N/NC(N)=S`, the growth was 6.35% (active).
With `O=C(c1ccccc1)c1ccc(Cl)c([N+](=O)[O-])c1` the growth was -3.1% (active).
For `CCN(CC)CC(=O)Nc1cccc(C(=O)OC(C)C)c1`, the growth was 95.2% (inactive).
`CCOC(=O)C(O)C(O)(c1ccccc1)c1ccccc1` (stereo not drawn) was tested, and the growth was 95% (inactive).
For `C[C@@H]1C(=O)N(C[C@@H](Cc2ccccc2)NC(=O)OCc2ccccc2)[C@]1(Cc1ccccc1)C(=O)OCc1ccccc1`, the growth was 16.6% (inactive).
In the case of `CC1(C)N=C(N)N=C(N)N1c1cccc(CN)c1`, the growth is reported as 105% (inactive).
With `CC(c1ccc(-n2cccn2)cc1)c1cnc(N2CCc3ccc(C(N)=O)cc3C2)s1` (stereo not drawn) the growth was 53.5% (inactive).
For `COc1ccc(OC)c(Nc2nc3nonc3nc2Nc2cccc(Br)c2)c1`, the growth was 19.6% (inactive).
`N#Cc1c(N)nc2c(nnn2-c2cccc(Br)c2)c1N` was tested, and the growth was 83.8% (inactive).
With `[2H]c1nc(Nc2ncc(F)c(-c3cc(F)c4nc(C)n(C(C)C)c4c3)n2)c([2H])c([2H])c1CN1CCN(C([2H])([2H])C([2H])([2H])[2H])CC1` the growth was 36.3% (inactive).
In the case of `Cc1c(C(=O)O)nnn1-c1nccs1`, the growth is reported as 101% (inactive).
With `CCNCCNc1cc(-c2ccc(C(=O)OC)cc2)c(C#N)c2nc3ccccc3n12` the growth was -7.47% (active).
For `CO[C@H]1/C=C/O[C@@]2(C)Oc3c(C)c(O)c4c(c3C2=O)C(=O)C(/C=N/N(c2ccccc2)c2ccccc2)=C(NC(=O)/C(C)=C\C=C\[C@H](C)[C@H](O)[C@@H](C)[C@@H](O)[C@@H](C)[C@H](OC(C)=O)[C@@H]1C)C4=O`, the growth was -13% (active).
In the case of `O[C@H]1CO[C@H]2[C@@H]1OC[C@@H]2Oc1ccc(Nc2nc(Nc3ccc(F)c(Cl)c3)ncc2F)cc1Cl`, the growth is reported as 110% (inactive).
For `CCNCCNc1cc(-c2cccc(C(F)(F)F)c2)c(C#N)c2nc3ccccc3n12`, the growth was -37.5% (active).
`CN(C)CCN1C(=O)c2cccc3c(-c4ccc(-c5nc6c7ccccc7c7ccccc7c6[nH]5)cc4)ccc(c23)C1=O` was tested, and the growth was 38.6% (inactive).
For `CCOC(=O)c1c(C)nc2c(c1N)/C(=C/c1ccc(OC)cc1)C(=O)N2Cc1ccc(F)cc1`, the growth was 1.71% (active).
`CSc1ccc(Cl)c(C(=O)Nc2sccc2C(N)=O)c1` was tested, and the growth was 104% (inactive).
For `CN1C[C@@H](c2ccc(Cl)cc2)[C@]2(NC(=S)N(c3ccc(F)c(Cl)c3)C2=O)[C@@]12C(=O)NC1C=CC(Cl)=C[C@H]12` (stereo partly drawn), the growth was 0.495% (active).
In the case of `O=C(Nc1ccccc1)c1sc(-c2cccc(C(F)(F)F)c2)cc1O`, the growth is reported as 62.5% (inactive).
For `NS(=O)(=O)c1cn(-c2ncnc3nc[nH]c23)ccc1=O`, the growth was 132% (inactive).
With `Nc1c(C(=O)c2ccccc2)nnc2ncnn12` the growth was 94.6% (inactive).
`CCCCCCCSc1ccc(C(=O)O)cc1` was tested, and the growth was 104% (inactive).

These compounds were tested on RPMI-8226 leukemia in the same assay as above. Conditions: 10 µM unless noted.
`COc1ccc(O)c(-c2cc(-c3ccccc3)c(C#N)c(=O)[nH]2)c1` was tested, and the growth was 81.2% (inactive).
In the case of `CN(C)c1ccc(/C=C2\C=C(c3ccccc3)N(CCc3ccccc3)C2=O)cc1`, the growth is reported as 93% (inactive).
With `O=c1oc2ccc(Cl)cc2cc1-c1cs/c(=N/N=C\c2ccc(Cl)cc2)n1/N=C/c1ccc(Cl)cc1` the growth was 103% (inactive).
With `O=C1c2ccccc2C2(c3ccc(O)cc3)c3ccccc3Oc3cccc1c32` (stereo not drawn) the growth was 17.8% (inactive).
`c1ccc([P+](CCCc2n(Cc3ccc4ccccc4c3)c3ccccc3[n+]2Cc2ccc3ccccc3c2)(c2ccccc2)c2ccccc2)cc1` was tested, and the growth was 6.9% (active).
For `C/C(Cc1ccc(Cl)cc1)=C(/c1ccc(Cl)cc1)c1ccc(OCCN(C)C)cc1`, the growth was -41.4% (active).
With `COc1cc2c(cc1OC)-c1ccc3cc4c(cc3c1N(CCCN1CCCCC1)C2)OCO4` the growth was 14.5% (inactive).
In the case of `COc1ccc(C(=O)/C=C/c2cc3c(c(OC)c2)OCC(=O)N3)cc1`, the growth is reported as 5.42% (active).
For `Cn1nnnc1-c1ccc(N)cc1`, the growth was 103% (inactive).
In the case of `CCCCNCC(=O)Nc1ccc(C(=O)OCC)cc1`, the growth is reported as 94% (inactive).
For `CCCCCOC(=O)c1ccc(NC(=O)CNCC(C)C)cc1`, the growth was 73.1% (inactive).
In the case of `Cc1nc(Nc2cccc(NC(=O)Nc3ccc(Cl)cc3)c2)c2ccccc2n1`, the growth is reported as 66.8% (inactive).
In the case of `C=C(Cl)COC(=O)C(C)(C)O`, the growth is reported as 99.5% (inactive).
`CCNCCNc1cc(-c2ccc(Cl)cc2)c(C#N)c2nc3ccccc3n12` was tested, and the growth was -19.4% (active).
In the case of `O=C1NCC(=O)N(Cc2ccco2)[C@H]1Cc1ccccc1`, the growth is reported as 104% (inactive).
`Cc1ccc(NC(=O)C(Cl)Cl)cc1` was tested, and the growth was 97% (inactive).
`CCOc1cccnc1/C=N/NC(N)=S` was tested, and the growth was 49.9% (inactive).
For `O=C(c1ccccc1)c1ccc(Cl)c([N+](=O)[O-])c1`, the growth was 82.3% (inactive).
For `CCN(CC)CC(=O)Nc1cccc(C(=O)OC(C)C)c1`, the growth was 105% (inactive).
`CCOC(=O)C(O)C(O)(c1ccccc1)c1ccccc1` (stereo not drawn) was tested, and the growth was 106% (inactive).
`C[C@@H]1C(=O)N(C[C@@H](Cc2ccccc2)NC(=O)OCc2ccccc2)[C@]1(Cc1ccccc1)C(=O)OCc1ccccc1` was tested, and the growth was 19.6% (inactive).
With `CC1(C)N=C(N)N=C(N)N1c1cccc(CN)c1` the growth was 99.9% (inactive).
For `CC(c1ccc(-n2cccn2)cc1)c1cnc(N2CCc3ccc(C(N)=O)cc3C2)s1` (stereo not drawn), the growth was 34.5% (inactive).
`COc1ccc(OC)c(Nc2nc3nonc3nc2Nc2cccc(Br)c2)c1` was tested, and the growth was 2.67% (active).
With `N#Cc1c(N)nc2c(nnn2-c2cccc(Br)c2)c1N` the growth was 86.8% (inactive).
In the case of `[2H]c1nc(Nc2ncc(F)c(-c3cc(F)c4nc(C)n(C(C)C)c4c3)n2)c([2H])c([2H])c1CN1CCN(C([2H])([2H])C([2H])([2H])[2H])CC1`, the growth is reported as 42.8% (inactive).
For `Cc1c(C(=O)O)nnn1-c1nccs1`, the growth was 93% (inactive).
With `CCNCCNc1cc(-c2ccc(C(=O)OC)cc2)c(C#N)c2nc3ccccc3n12` the growth was 20.8% (inactive).
For `CO[C@H]1/C=C/O[C@@]2(C)Oc3c(C)c(O)c4c(c3C2=O)C(=O)C(/C=N/N(c2ccccc2)c2ccccc2)=C(NC(=O)/C(C)=C\C=C\[C@H](C)[C@H](O)[C@@H](C)[C@@H](O)[C@@H](C)[C@H](OC(C)=O)[C@@H]1C)C4=O`, the growth was -19.1% (active).
`O[C@H]1CO[C@H]2[C@@H]1OC[C@@H]2Oc1ccc(Nc2nc(Nc3ccc(F)c(Cl)c3)ncc2F)cc1Cl` was tested, and the growth was 116% (inactive).
`CCNCCNc1cc(-c2cccc(C(F)(F)F)c2)c(C#N)c2nc3ccccc3n12` was tested, and the growth was -29.3% (active).
With `CN(C)CCN1C(=O)c2cccc3c(-c4ccc(-c5nc6c7ccccc7c7ccccc7c6[nH]5)cc4)ccc(c23)C1=O` the growth was 54.9% (inactive).
`CCOC(=O)c1c(C)nc2c(c1N)/C(=C/c1ccc(OC)cc1)C(=O)N2Cc1ccc(F)cc1` was tested, and the growth was -17.2% (active).
For `CSc1ccc(Cl)c(C(=O)Nc2sccc2C(N)=O)c1`, the growth was 95.3% (inactive).
In the case of `CN1C[C@@H](c2ccc(Cl)cc2)[C@]2(NC(=S)N(c3ccc(F)c(Cl)c3)C2=O)[C@@]12C(=O)NC1C=CC(Cl)=C[C@H]12` (stereo partly drawn), the growth is reported as 2.67% (active).
In the case of `O=C(Nc1ccccc1)c1sc(-c2cccc(C(F)(F)F)c2)cc1O`, the growth is reported as 35.5% (inactive).
`NS(=O)(=O)c1cn(-c2ncnc3nc[nH]c23)ccc1=O` was tested, and the growth was 74.7% (inactive).
In the case of `Nc1c(C(=O)c2ccccc2)nnc2ncnn12`, the growth is reported as 101% (inactive).
`CCCCCCCSc1ccc(C(=O)O)cc1` was tested, and the growth was 92.1% (inactive).
